Data on nine molecules can be found in PubChem BioAssay (NCI).

Holding throughout (test): NCI-60 one-dose screen, 48 h (100 = growth as untreated, 0 = no growth, -100 = all killed)
For experiment [1], the system named is NCI-H23 lung. The conditions noted are these: 10 µM.
Experiment [2] relates to HOP-92 NSCLC. The conditions noted are these: 10 µM.
The subject of experiment [3] is NCI-H522 lung. Particulars: 10 µM.
Experiment [4] concerns COLO 205 colon. The conditions noted are these: 10 µM.
The test system of experiment [5] is K-562 leukemia. The conditions noted are these: 10 µM.
Experiment [6] has as its system RXF 393 renal. The conditions noted are these: 10 µM.
For experiment [7], the system named is UO-31 renal. Particulars: 10 µM.
The test system of experiment [8] is CCRF-CEM leukemia. The conditions noted are these: 10 µM.
The subject of experiment [9] is MOLT-4 leukemia. The conditions noted are these: 10 µM.
The subject of experiment [10] is SR leukemia. The conditions noted are these: 10 µM.
For experiment [11], the system named is OVCAR-5 ovarian. The conditions noted are these: 10 µM.
In experiment [12] the test system is MCF7 breast. The conditions noted are these: 10 µM.
The test system of experiment [13] is KM12 colon. The conditions noted are these: 10 µM.
Experiment [14] relates to MDA-MB-468 breast. Particulars: 10 µM unless noted.
Experiment [15] relates to LOX IMVI melanoma. Particulars: 10 µM.
The test system of experiment [16] is HS 578T breast. Particulars: 10 µM.
Experiment [17] concerns T-47D breast. Particulars: 10 µM.
Experiment [18] concerns SW-620 colon. Particulars: 10 µM.
Experiment [19] concerns MDA-MB-231 breast. Particulars: 10 µM.
The test system of experiment [20] is NCI/ADR-RES ovarian. Particulars: 10 µM.

About 83,000 compounds went through this panel and 20% of them were active in at least one assay; those are over-represented in the sample as a whole.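 How to read the values: 0–100, growth inhibition (40 = 60% inhibited); 0, no net growth; -100 to 0, cell death (-40 = 40% of starting cells died; -100 = all dead).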 Unmarked numbers belong to inactive results. Activity calls are given as the source filed them. The calls were made as follows: active = growth percent below 10; inactive = the rest.

As for `N#C[Se]CC(=O)Nc1cccc(C(F)(F)F)c1`, the growth in [1] is -46.7% (active); in experiment [2], -69.3% (active); in experiment [3] it was -70.2% (active); in experiment [4], -1.16% (active); in [5], 20.5%; in experiment [6] it was -40.9% (active). In addition, the growth is -84.2% (active) in [7]; 22.5% in experiment [8]; 9.42% (active) in experiment [9]; 18.5% in experiment [10]; -36.7% (active) in [11]; 6% (active) in [12]. Moreover, the results for the growth in experiment [13] and in [14] were 41.5% and -86.7% (active), respectively.
With `COC(=O)C[C@](O)(CCC(C)C)C(=O)O[C@@H]1C(OC)=C[C@]23CCCN2CCc2cc4c(cc2[C@H]13)OCO4`, the growth in [1] was -68% (active); in experiment [2], -19.4% (active); in experiment [3], -80.7% (active); in experiment [4], -84.7% (active); in [5], 1.57% (active); in experiment [6], -89.6% (active). Moreover, the growth in [15] was -82.6% (active); in [8], -12% (active); in experiment [9], -7.96% (active); in [16], -22.2% (active); in experiment [17], -24% (active); in [18], -7.29% (active). The results for the growth in experiment [13] and in [14] were -20.8% (active) and -83.8% (active), respectively.
As to `COCCOCCOCCOc1ccc(-n2cc(-c3ccc(O[C@H]4O[C@@H]5OC6(C)CC[C@H]7[C@H](C)CC[C@@H]([C@H]4C)[C@@]57OO6)cc3)nn2)cc1`, the growth in [1] is 27.2%; in [2] it was 83.2%; in experiment [3], -21.3% (active); in experiment [4], -11.4% (active); in experiment [5], 28.6%; in experiment [19], 79.9%. The growth is 69.4% in [6]; 36.1% in experiment [15]; 11.5% in [7]; 53.7% in experiment [8]; 21.2% in experiment [9]; 33.8% in [10]. In addition, the growth in [16] is 43.9%; in [17] it was 17.3%; in [18], 27.7%; in experiment [13], 31.6%; in experiment [14], 13.3%.
For the molecule `O=C(/C=C/c1ccc(Br)cc1)c1nc2ccccc2n1Cc1ccc(Br)cc1`, the growth is -36.3% (active) in [1]; -11.1% (active) in experiment [2]; -39.8% (active) in [3]; 0.898% (active) in experiment [5]; -82% (active) in experiment [6]; -66.4% (active) in experiment [7]. Moreover, the growth is 10.3% in experiment [8]; -4.04% (active) in [9]; -13.9% (active) in experiment [10]; -43.4% (active) in experiment [11]; 1.99% (active) in experiment [17]; 3.68% (active) in [12]. In addition, the growth in [13] is 22.5%; in [14], -74.3% (active).
As to `C[C@H]1[C@H](OC(=O)CCC(=O)N(CCCc2cn(-c3ccc(CN4CCOCC4)cc3)nn2)CCNc2ccnc3cc(Cl)ccc23)O[C@@H]2OC3(C)CC[C@H]4[C@H](C)CC[C@@H]1[C@@]24OO3`, the growth in experiment [1] was 45.3%; in experiment [2], -9.61% (active); in [3] it was -22.3% (active); in [5], 4.56% (active); in [19], 42.5%; in experiment [6] it was 7.45% (active). Moreover, the growth in experiment [15] was 7.19% (active); in experiment [7], 13.1%; in experiment [8], 8.19% (active); in experiment [9] it was -4.26% (active); in experiment [10], -17.8% (active); in experiment [16] it was 9.17% (active). Moreover, the growth in experiment [17] is 25.4%; in experiment [18], 25.5%; in experiment [13], 24.7%; in experiment [14] it was 29%.
Take `Cc1ccc2[nH]c(=S)n(-c3ccc(F)cc3)c(=O)c2c1`: the growth in experiment [1] is 98.7%; in [2], 77.2%; in experiment [4], 134%; in experiment [5] it was 96.6%; in experiment [19], 93.1%; in experiment [6], 98.2%. The growth in [15] was 92.7%; in experiment [7] it was 82.7%; in experiment [8], 86.3%; in [9] it was 106%; in [10] it was 103%; in [16], 104%. The growth in experiment [20] was 103%; in experiment [17] it was 93.5%; in experiment [18], 102%; in [13], 103%.
`C#CCCCN(CCNc1ccnc2cc(Cl)ccc12)C(=O)CCC(=O)O[C@@H]1O[C@@H]2OC3(C)CC[C@H]4[C@H](C)CC[C@@H]([C@H]1C)[C@@]24OO3`: the growth in [1] was 35.7%; in experiment [2], 27.3%; in experiment [3], 8.38% (active); in [4], 7.04% (active); in experiment [5], 13%; in experiment [19], 64.2%. Besides, the growth is 34.3% in experiment [6]; -40.9% (active) in experiment [15]; 14.3% in experiment [7]; 24.4% in [8]; -4.65% (active) in [9]; -21.9% (active) in [10]. Besides, the growth in experiment [16] was 44.1%; in experiment [18] it was 33.2%; in experiment [12], 14.2%; in experiment [13], 27.7%; in experiment [14], -3.36% (active).
In the case of `C=CC[Se]C(=O)c1cncc(C(=O)[Se]CC=C)c1`, the growth was -74.7% (active) in [1]; -18% (active) in experiment [2]; -89.5% (active) in experiment [3]; -15.7% (active) in [5]; -91.9% (active) in experiment [6]; -98.4% (active) in experiment [7]. In addition, the growth was -39.9% (active) in experiment [8]; -22.9% (active) in experiment [9]; -13.3% (active) in experiment [10]; -86.6% (active) in [11]; -70.2% (active) in experiment [20]; -42.2% (active) in experiment [17]. The growth in experiment [12] was -42.7% (active); in experiment [13], -73.1% (active); in [14], -85.2% (active).
Regarding `COc1cc2cc(C(=O)N3C[C@@H](CCl)c4c3cc(OC(=O)N3CCN(C)[C@@H]5CSSC[C@@H]53)c3ccccc43)[nH]c2c(OC)c1OC`, the growth in [1] is -67.5% (active); in experiment [2], -4.54% (active); in experiment [3] it was -55.8% (active); in experiment [4], -55.6% (active); in experiment [5], 10.1%; in experiment [19], -43.2% (active). The growth in experiment [6] is -80.7% (active); in experiment [15], -32.7% (active); in [7], -33.5% (active); in [8] it was -25.1% (active); in experiment [9], 3.8% (active); in [10] it was 18.9%. Further, the growth was -6.69% (active) in [11]; -25.5% (active) in experiment [16]; -22.2% (active) in experiment [20]; -6.71% (active) in experiment [18]; -8.94% (active) in experiment [12]; 0.977% (active) in experiment [13]. For the same molecule, the growth in experiment [14] was -80% (active).
